# Only some compounds are listed: those with a hit (about 12% of all), similar ones and a draw of the others.
# HP1b chromo inh: blocks HP1-beta chromodomain binding to methylated histone tails. Potency, µM (highest dose often 114 µM), for the others: top-dose activity change, negative = inhibition, actives largely listed as inhibitors. AlphaScreen HP1-beta / biotin-H3K9me3 peptide binding. AID 540317. 0.56% of 390,000 active; also: nearly all actives have a fitted effect of over 70% in size
# Target sequence (P83916 whole entry, looked up): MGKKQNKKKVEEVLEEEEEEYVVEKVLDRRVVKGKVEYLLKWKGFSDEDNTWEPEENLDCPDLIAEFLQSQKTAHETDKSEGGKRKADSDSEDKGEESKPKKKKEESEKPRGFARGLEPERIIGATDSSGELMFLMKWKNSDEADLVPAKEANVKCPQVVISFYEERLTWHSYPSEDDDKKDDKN
#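 Compound inhibition of the preformed complex between 50 nM HP1-beta and 50 nM biotinylated H3K9me3 peptide was read by AlphaScreen. Buffer was PBS pH 7.4 with 0.01% Tween-20. Incubations ran 30 min at room temperature, with 10 ug/mL donor/acceptor beads.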
# G9a block: inhibitors of human histone lysine methyltransferase G9a; Potency, µM (highest dose often 102 µM), for the others: at the top dose activity, negative = inhibition, hits mostly inhibitors; AID 504332; Q96KQ7; 8.8% of 350,000 active; G9a H3K9 monomethylation, AlphaScreen, 2 h; also: % is scaled to controls: 0 for no effect and ±100 for the full control effect; nearly all actives have a fitted effect of over 75% in size
# Target sequence (Q96KQ7 913-1193 limits assumed): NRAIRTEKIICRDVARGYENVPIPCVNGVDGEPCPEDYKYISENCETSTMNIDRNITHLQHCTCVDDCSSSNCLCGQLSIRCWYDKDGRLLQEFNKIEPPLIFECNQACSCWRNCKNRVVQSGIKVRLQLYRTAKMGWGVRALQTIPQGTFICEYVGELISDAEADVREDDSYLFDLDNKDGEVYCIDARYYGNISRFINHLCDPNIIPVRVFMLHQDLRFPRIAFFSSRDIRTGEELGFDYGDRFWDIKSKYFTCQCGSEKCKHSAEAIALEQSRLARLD
#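 Signal arises when biotinylated H3K9 peptide, once monomethylated, bridges streptavidin donor and antibody-captured acceptor beads. Enzyme at 20 nM was preincubated 15 min with test compounds; peptide 500 nM and SAM 20 uM then reacted for 2 h.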
# L3MBTL1 inh: L3MBTL1 (human) inhibition | AID 485360 | Potency, µM (series often up to 57.1 µM), for inactives: at the highest dose activity, negative = inhibition, usual class: inhibitors | AlphaScreen L3MBTL1–H3K9me1 peptide binding | Q9Y468 | 0.66% of 230,000 active; also: % is scaled to controls: 0 for no effect and ±100 for the full control effect; nearly all actives have a fitted effect of over 60% in size
#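 First, the protein-peptide complex forms for 30 min at room temperature (L3MBTL1 50 nM, biotinylated H3K9me1 peptide 75 nM). Next, compounds are pin-transferred and incubated 30 min. Finally, AlphaScreen beads are added and read after 30 min.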
# Sfp PPTase inh: inhibitors of Bacillus subtilis Sfp phosphopantetheinyl transferase; Q9F4F7; Biochemical Sfp PPTase activity, qHTS; Potency, µM, inactives show largest response in the series, negative = inhibition, usual class: inhibitors; 3.5% of 310,000 active; AID 1490;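 also: the enzyme is Sfp with the accession as filed and its product quenches rhodamine fluorescence; 0% = enzyme reaction without inhibitor and -100% = no enzyme wells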
#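 Reaction rates are the 30-min fluorescence difference (ex 525, em 598 nm) in wells containing 15 nM Sfp, 5 uM rhodamine-CoA and 12.5 uM BHQ-2-YbbR at pH 7.6 with 10 mM MgCl2.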
# JMJD2A Tudor: JMJD2A Tudor domain (human) inhibition; AlphaScreen JMJD2A-Tudor / H3K4me3 peptide binding; Potency, µM (highest dose often 114 µM), for the others: at the highest dose activity change, negative = inhibition, usual class: inhibitors; 4.4% of 390,000 active; AID 504339; also: % is scaled to controls: 0 for no effect and ±100 for the full control effect; nearly all actives have a fitted effect of over 50% in size
# BAZ2B block: BAZ2B (human) inhibition; Potency, µM (titrated, usually from 114 µM), inactives show at the top dose activity change, negative = inhibition, actives largely listed as inhibitors; 4.4% of 360,000 active; AlphaScreen BAZ2B-H3K14Ac peptide displacement; Q9UIF8; also: % is scaled to controls: 0 for no effect and ±100 for the full control effect; nearly all actives have a fitted effect of over 60% in size
#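 In this displacement format the biotinylated H3(5-23) peptide acetylated at Lys14 serves as ligand at 50 nM, with BAZ2B at 50 nM in PBS pH 7.4 containing 0.01% Tween-20. Donor and acceptor beads are 10 ug/mL final.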
# * hit, by the source's call; ? = inconclusive; nt = no result given; [ ] = another dose, or the depositor's remark. Calls follow the shape of the dose curve; as a rule, active = well fitted curve in the direction sought with a large enough effect; inconclusive = small, poorly fitted or top-dose-only effect, or another doubt; inactive = no such curve, though single readings can be large; an effect the other way counts as inactive or inconclusive. Potency is read from the fitted curve at half-maximal effect.
SMILES,HP1b chromo inh,G9a block,L3MBTL1 inh,Sfp PPTase inh,JMJD2A Tudor,BAZ2B block
CCCCOc1ccc(C(=O)NCc2cn3cccc(C)c3n2)cc1,29.4%,-35.7%[59 µM],nt,nt,-7.3%,0.9%
Cc1ccccc1Cn1c(=O)n(Cc2ccc(Cl)cc2)c(=O)c2cccnc21,57.2%,21.5%[59 µM],nt,nt,33.8%,14.5%
CCOC(=O)Cc1c(C(=O)OCC)nnc2c(-c3ccccc3)c(C)nn12,-6.8%,?,nt,nt,?,?
Cc1ccc(-c2nsc(SCC(=O)NCc3ccc4c(c3)OCO4)n2)cc1,33.7%,22.9%,4.9%,-6.5%,-1.3%,7.2%
CSc1ncccc1C(=O)NC1CCCCCCC1,22.2%,9.3%,nt,17.2%,2.1%,1.4%
COc1ccc(OC)c(C2=NS(=O)(=O)N(C)C(C(=O)Nc3cccc(C(C)=O)c3)=C2)c1,-11.2%,44.7µM*,nt,17.8%,15.8µM*,?
COc1nc(-c2ccccc2)ccc1-c1noc(-c2ccco2)n1,?,?,7.6%,?,50.1µM*,5.8%
CN(CCc1ccccn1)Cc1ccc(Cl)cc1Cl,?,-20.1%[0.0925 µM],2.6%,?,20µM*,50.1µM*
NC(=O)C1CCN(C(=O)/C=C/c2ccco2)CC1,6.2%,8.91µM*,-5.1%,?,-16.1%,7.6%
N#CC1=C(N)OC2=C(CC/C2=C\c2ccccc2Cl)C1c1ccccc1Cl (stereo not drawn),7.5%,22.4µM*,4.3%,-7.2%,?,?
C/C=C/c1ccc(OCCCNC2CCCC2)c(OC)c1,?,?,nt,?,7.94µM*,?
COc1ccc(C(=O)Nc2ccc3c(c2)nc2n3CCSC2)cc1,-0.5%,50.1µM*,-0.2%,13.0%,-6.6%,-26.2%
CC(C)N(CCNCC(O)COc1ccc(C(C)(C)c2ccccc2)cc1)C(C)C (stereo not drawn),-13.7%,20µM*,-9.7%,?,5.62µM*,50.1µM*
CCNC(=S)NNC(=S)NCc1ccccc1,6.5%,10µM*,-15.9%,56.2µM*,1.26µM*,-27.0%
CCn1c(/C=C/c2ccc(O)cc2)nc2ccccc2c1=O,33.0%,31.3%[59 µM],-6.5%,-5.8%,-8.6%,-14.5%
CCC(C)N1CCN(C(=O)c2cc(OC)cc(OC)c2)CC1 (stereo not drawn),?,nt,-1.3%,-22.4%,20µM*,79.4µM*
O=C(Cc1ccccc1)NN1C(=O)/C(=C/c2ccc(C(=O)O)cc2)SC1=S,30.8%,nt,nt,1.1%,-16.9%[11.4 µM],-16.2%
O=C(CSc1nc2ccc(Cl)cc2[nH]1)c1ccc2c(c1)OCO2,21.6%,35.5µM*,-2.4%,79.4µM*,22.4µM*,50.1µM*
Oc1ccc(N=Cc2cc(Br)c(N3CCOCC3)o2)cc1,-17.4%,14.1µM*,-3.6%,39.8µM*,?,-37.6%
CC1CN=C(N(C(=O)Nc2ccccc2)c2ccc(S(=O)(=O)N3CCOCC3)cc2)S1 (stereo not drawn),24.3%,7.08µM*,2.5%,-3.7%,10.8%,12.3%
NCCCNc1ccc(Br)cn1,25.7%,nt,nt,nt,-8.8%,nt
CO[C@H]1COC(=O)[C@H](C)COC(=O)[C@@H](OCc2ccccc2)/C=C\[C@@H]1C,nt,nt,nt,18.2%,nt,nt
COc1ccc(/C=C2\SC(=S)N(c3cccnc3)C2=O)cc1,16.7%[57 µM],-16.1%[12.7 µM],nt,1.2%,-0.3%,-1.9%
Cc1ccc2nc(SCC(=O)c3ccc(O)cc3O)[nH]c2c1,31.3%,nt,25.7%,50.1µM*,1.0%,-23.4%
O=c1cc(-c2ccccc2O)oc2cc(O)ccc12,nt,nt,nt,-4.5%,nt,nt
SMILES,HP1b chromo inh,G9a block,L3MBTL1 inh,Sfp PPTase inh,JMJD2A Tudor,BAZ2B block
O=C(CSc1ccsc1[N+](=O)[O-])N1CCN(c2ccccn2)CC1,-20.3%,44.7µM*,-13.9%,2.7%,?,?
CN(CC1CCOCC1)C(=O)CC1C(=O)NCCN1Cc1cccc(Oc2ccccc2)c1 (stereo not drawn),38.5%,35.5µM*,-9.2%,1.5%,-18.6%,-20.6%
CCOC(=O)C1CCN(Cc2cc(=O)n3c(-c4ccccc4)csc3n2)CC1,26.0%,-6.1%,nt,8.7%,-7.3%,-3.6%
Cc1ccc(-c2nc(CCNC(=O)C(=O)Nc3ccc(C)c(C)c3)cs2)cc1,19.1%[57 µM],17.2%[59 µM],nt,nt,-2.9%,6.8%
CC(=O)c1ccc(NC(=O)c2sc(-n3nc(C)c(CCC(C)C)c3C)nc2C)cc1,44.2%,-3.7%[59 µM],nt,nt,-19.2%,-4.1%
CCOC(=O)CSc1nc2ccc(NC(=O)c3ccccc3F)cc2s1,67.7%,-1.5%[59 µM],nt,nt,14.9%,11.7%
Cc1[nH][nH]c(=O)c1C(c1ccc(-c2ccc(Cl)cc2Cl)o1)c1c(C)[nH][nH]c1=O,nt,7.08µM*,nt,50.1µM*,nt,?
COc1cccc(CN2CCN(C(=O)CC(C)C)CC2)c1,-57.2%,17.8µM*,0.5%,-13.8%,5.62µM*,56.2µM*
O=C(CCn1c(=S)[nH]c2ccccc2c1=O)NCCc1ccccc1,26.2%,-31.0%,nt,5.4%,-1.7%,nt
CCOc1cc2c(cc1OCC)C(c1c(F)cccc1Cl)CC(=O)N2 (stereo not drawn),14.4%,-9.7%[59 µM],nt,nt,-19.5%,-1.7%
CC(C)(C)NNC(=S)Nc1cccc(C(F)(F)F)c1,-1.5%,9.0%,nt,13.0%,-16.9%,-1.0%
CCOc1ccc(C(=O)CCN2CCCCCC2)cc1,27.5%,5.01µM*,3.2%,?,-9.4%,0.2%
CC(=O)c1ccc(-c2ccc(C(=O)Nc3nc(-c4ccccn4)cs3)o2)cc1,-2.7%,nt,-10.2%,nt,-34.1%,nt
CSCC[C@H](NC(=O)Cc1c(C)c2cc3c4c(oc3cc2oc1=O)CCCC4)C(=O)O,31.7%,44.7µM*,nt,-6.1%,-18.8%,-9.7%
Cc1cccc(Cn2c(=O)n(-c3ccc(Cl)c(Cl)c3)c(=O)c3c(C)c(C)sc32)c1,35.3%,1.8%[59 µM],nt,nt,-2.7%,-0.5%
O=C(NCCCN1CCOCC1)c1ccc2c(c1)N(Cc1c(F)cccc1Cl)C(=O)c1ccccc1S2,7.1%[57 µM],35.5µM*,nt,-4.4%,?,?
COc1ccccc1CNc1ccnc(-c2ccccc2OC)n1,nt,-5.1%[0.501 µM],nt,79.4µM*,nt,nt
O=C(O)CNS(=O)(=O)c1c(Cl)cccc1Cl,18.9%,4.9%,6.6%,4.4%,14.1µM*,-1.0%
COCc1ccc(CN2CCCC(C(=O)Nc3ccc(-c4cccc(OC)c4)cc3)C2)o1 (stereo not drawn),26.9%,?,nt,-8.8%,-34.2%,?

# From PubChem BioAssay
